What all share (parameters): scale not given: direction of the effect not stated beside the values
Test [1] addresses Protein translocase subunit SecA (Escherichia coli (strain K12)) (UniProt P10408). The test is described as follows: Assay to Identify E. coli SecA ATPase Inhibitors. It is filed as functional. As to conditions: 30 µM.
In test [2] the target is T1, Ubiquitin-activating enzyme e1, putative (Leishmania donovani (strain BPK282A1)) (UniProt E9BSI1).
T1 sequence (whole entry): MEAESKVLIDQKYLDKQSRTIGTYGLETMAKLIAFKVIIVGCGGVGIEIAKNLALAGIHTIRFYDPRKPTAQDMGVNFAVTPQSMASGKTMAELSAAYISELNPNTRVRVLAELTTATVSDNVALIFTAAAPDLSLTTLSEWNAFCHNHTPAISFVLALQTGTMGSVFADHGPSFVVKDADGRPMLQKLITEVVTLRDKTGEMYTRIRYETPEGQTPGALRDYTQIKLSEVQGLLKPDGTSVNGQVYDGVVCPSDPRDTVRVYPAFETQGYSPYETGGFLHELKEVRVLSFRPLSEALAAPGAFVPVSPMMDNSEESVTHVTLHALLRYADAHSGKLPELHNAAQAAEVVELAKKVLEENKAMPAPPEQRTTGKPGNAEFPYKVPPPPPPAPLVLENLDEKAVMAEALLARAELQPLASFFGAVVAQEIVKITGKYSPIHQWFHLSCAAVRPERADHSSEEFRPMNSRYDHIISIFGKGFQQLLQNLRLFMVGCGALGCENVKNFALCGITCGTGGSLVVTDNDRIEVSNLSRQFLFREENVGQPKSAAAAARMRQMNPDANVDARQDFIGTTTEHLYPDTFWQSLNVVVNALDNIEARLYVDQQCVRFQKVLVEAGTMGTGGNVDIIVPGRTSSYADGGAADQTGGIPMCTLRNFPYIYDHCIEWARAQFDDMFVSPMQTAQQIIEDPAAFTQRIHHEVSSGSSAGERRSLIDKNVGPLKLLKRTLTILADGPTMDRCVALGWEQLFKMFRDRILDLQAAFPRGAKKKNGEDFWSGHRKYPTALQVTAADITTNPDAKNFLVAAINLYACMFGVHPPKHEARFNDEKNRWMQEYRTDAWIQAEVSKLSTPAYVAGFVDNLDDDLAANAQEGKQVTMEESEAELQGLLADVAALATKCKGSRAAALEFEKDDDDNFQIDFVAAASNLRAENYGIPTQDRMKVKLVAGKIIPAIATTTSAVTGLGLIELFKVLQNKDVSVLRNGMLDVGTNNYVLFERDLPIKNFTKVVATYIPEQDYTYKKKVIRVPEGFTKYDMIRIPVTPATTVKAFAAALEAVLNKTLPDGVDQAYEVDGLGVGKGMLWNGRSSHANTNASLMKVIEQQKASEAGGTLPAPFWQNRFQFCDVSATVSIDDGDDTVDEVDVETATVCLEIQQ
Nature of the test: Leishmania donovani Ubiquitin Activating Enzyme (LdE1). It counts as functional. As to conditions: 30 µM.

For test [3], the target named is AMP-activated protein kinase, AMPK (Homo sapiens) (UniProt P54646+O43741+P54619+Q9UGJ0+Q9Y478+Q13131+Q9UGI9). Nature of the test: AMP-dependent Kinase enzyme assay. An in vitro enzyme assay that detects ADP turnover that is directly proportional to AMPK activity. This uses naive AMPK that is activated during the assay with MK-8722. The following applies: 30 µM. It counts as functional.

The target of test [4] is Sialic acid-binding Ig-like lectin 9 (Homo sapiens) (UniProt Q9Y336). The test is described as follows: Hs-Siglec9 ALPHAscreen SOP 20170721. As to conditions: 10 µM. (In general: Bead proximity is the source of the signal in Alpha formats.)
The test system of another test is Trypanosoma cruzi. The test is described as follows: Trypanosoma cruzi phosphomannomutase and mannose-1-phosphate guanylyltransferase assay. It counts as functional. As to conditions: 10 µM.
For test [5], the target named is T2, Arginase-2, mitochondrial (Homo sapiens) (UniProt P78540).
T2 sequence (whole entry): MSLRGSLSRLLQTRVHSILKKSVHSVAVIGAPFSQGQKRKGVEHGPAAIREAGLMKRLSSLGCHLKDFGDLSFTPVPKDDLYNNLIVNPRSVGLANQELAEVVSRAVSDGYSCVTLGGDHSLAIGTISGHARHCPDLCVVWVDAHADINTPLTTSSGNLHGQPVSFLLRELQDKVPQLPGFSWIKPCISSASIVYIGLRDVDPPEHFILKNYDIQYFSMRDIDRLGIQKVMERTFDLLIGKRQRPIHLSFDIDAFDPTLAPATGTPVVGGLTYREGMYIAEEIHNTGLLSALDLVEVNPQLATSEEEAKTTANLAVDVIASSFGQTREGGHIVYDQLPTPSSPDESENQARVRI
Nature of the test: in vitro enzyme assay to detect the production of urea directly proportional to the activity of Arginase II. Further: in the data most compounds retested in dose-response had high values. It is filed as functional. The following applies: 33.3 µM.

The target of test [6] is T3, Proteasome subunit beta (Trypanosoma cruzi) (UniProt O96673).
T3 sequence (whole entry): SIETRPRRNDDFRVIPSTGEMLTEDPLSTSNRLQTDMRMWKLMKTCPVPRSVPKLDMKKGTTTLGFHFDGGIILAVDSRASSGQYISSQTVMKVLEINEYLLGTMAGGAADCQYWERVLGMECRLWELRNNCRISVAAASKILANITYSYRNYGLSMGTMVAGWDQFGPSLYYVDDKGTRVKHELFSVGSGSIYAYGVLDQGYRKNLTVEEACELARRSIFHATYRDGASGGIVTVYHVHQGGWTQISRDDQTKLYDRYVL
Nature of the test: Trypanosoma cruzi proteasome chymotrypsin-like activity (TcProtChymo) assay. Further: in the data most compounds retested in dose-response had high values. As to conditions: 9.37 µM. It counts as functional.

For another test, the species on record is Homo sapiens. The test is described as follows: To identify inhibition of the IFN signalling (Jak-Stat) pathway via expression of an eGFP reporter gene under the control of an IFN-stimulated response element (ISRE) containing MxA promoter. The following applies: 30 µM. It is filed as functional.
Test [7] addresses T4, Tyrosyl-tRNA synthetase, putative (Trypanosoma cruzi (strain CL Brener)) (UniProt Q4DSP6).
T4 sequence (whole entry): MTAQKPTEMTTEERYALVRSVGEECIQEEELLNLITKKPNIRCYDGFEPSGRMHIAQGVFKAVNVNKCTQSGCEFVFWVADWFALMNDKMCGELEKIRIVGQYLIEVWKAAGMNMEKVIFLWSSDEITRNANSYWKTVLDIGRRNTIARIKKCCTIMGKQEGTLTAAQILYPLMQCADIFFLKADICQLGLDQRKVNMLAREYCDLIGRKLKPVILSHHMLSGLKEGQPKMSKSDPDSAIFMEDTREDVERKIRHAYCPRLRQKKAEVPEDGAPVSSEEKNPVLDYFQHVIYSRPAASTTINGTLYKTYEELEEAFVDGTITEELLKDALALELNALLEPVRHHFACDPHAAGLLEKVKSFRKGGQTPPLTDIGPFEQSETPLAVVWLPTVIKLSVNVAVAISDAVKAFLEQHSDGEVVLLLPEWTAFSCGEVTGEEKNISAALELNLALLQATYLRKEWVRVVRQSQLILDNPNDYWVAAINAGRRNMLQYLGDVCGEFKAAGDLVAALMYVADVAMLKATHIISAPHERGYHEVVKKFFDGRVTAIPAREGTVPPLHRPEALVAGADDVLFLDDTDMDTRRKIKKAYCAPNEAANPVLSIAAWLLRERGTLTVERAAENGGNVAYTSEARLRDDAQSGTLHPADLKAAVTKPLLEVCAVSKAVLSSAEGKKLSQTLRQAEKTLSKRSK
Nature of the test: Trypanosoma cruzi tyrosyl tRNA synthetase (TcYRS) _High Tyrosine SOP. Further: in the data most compounds retested in dose-response had high values. It is filed as functional. The following applies: 30 µM.

For test [8], the target named is T4, Tyrosyl-tRNA synthetase, putative (Trypanosoma cruzi (strain CL Brener)). Nature of the test: Trypanosoma cruzi tyrosyl tRNA synthetase (TcYRS) SOP. It is filed as functional. The following applies: 30 µM.
The target of test [9] is Chromo domain-containing protein 1 (Saccharomyces cerevisiae (strain ATCC 204508 / S288c) (Baker's yeast)) (UniProt P32657). Nature of the test: ScCHD-1 Enzyme Inhibition Assay. Further: in the data most compounds retested in dose-response had high values. It counts as functional. As to conditions: 30 µM.

For some of these results: Measured potencies and affinities stand elsewhere.

The values below come from ChEMBL document CHEMBL3988442, “University of Dundee, Small-Polar-MMV Screening Library” (2021).

Sequence of Protein translocase subunit SecA (Escherichia coli (strain K12)) (P10408 whole entry): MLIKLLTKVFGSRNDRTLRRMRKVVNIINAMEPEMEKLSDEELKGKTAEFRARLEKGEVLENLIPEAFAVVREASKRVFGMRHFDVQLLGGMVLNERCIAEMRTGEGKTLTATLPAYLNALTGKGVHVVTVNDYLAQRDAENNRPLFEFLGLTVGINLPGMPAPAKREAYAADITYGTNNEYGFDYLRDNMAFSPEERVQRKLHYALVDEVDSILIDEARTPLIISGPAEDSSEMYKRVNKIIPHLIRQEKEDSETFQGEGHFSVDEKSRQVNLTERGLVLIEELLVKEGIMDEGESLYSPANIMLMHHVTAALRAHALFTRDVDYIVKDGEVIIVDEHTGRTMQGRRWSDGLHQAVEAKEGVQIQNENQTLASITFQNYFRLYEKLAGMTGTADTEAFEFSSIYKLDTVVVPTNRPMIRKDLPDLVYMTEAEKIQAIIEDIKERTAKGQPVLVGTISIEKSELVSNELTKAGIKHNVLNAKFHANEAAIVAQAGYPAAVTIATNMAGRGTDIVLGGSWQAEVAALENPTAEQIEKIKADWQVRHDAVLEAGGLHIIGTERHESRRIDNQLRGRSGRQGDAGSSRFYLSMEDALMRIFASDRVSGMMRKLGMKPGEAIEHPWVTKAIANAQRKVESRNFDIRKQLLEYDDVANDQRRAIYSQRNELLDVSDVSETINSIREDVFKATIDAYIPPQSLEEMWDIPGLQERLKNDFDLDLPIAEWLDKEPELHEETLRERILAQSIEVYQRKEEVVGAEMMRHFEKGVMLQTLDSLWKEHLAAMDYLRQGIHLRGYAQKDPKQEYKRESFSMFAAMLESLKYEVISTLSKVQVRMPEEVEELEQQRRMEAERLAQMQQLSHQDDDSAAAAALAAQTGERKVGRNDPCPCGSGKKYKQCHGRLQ
Sequence of Chromo domain-containing protein 1 (Saccharomyces cerevisiae (strain ATCC 204508 / S288c) (Baker's yeast)) (P32657 whole entry, the tested form may be a part): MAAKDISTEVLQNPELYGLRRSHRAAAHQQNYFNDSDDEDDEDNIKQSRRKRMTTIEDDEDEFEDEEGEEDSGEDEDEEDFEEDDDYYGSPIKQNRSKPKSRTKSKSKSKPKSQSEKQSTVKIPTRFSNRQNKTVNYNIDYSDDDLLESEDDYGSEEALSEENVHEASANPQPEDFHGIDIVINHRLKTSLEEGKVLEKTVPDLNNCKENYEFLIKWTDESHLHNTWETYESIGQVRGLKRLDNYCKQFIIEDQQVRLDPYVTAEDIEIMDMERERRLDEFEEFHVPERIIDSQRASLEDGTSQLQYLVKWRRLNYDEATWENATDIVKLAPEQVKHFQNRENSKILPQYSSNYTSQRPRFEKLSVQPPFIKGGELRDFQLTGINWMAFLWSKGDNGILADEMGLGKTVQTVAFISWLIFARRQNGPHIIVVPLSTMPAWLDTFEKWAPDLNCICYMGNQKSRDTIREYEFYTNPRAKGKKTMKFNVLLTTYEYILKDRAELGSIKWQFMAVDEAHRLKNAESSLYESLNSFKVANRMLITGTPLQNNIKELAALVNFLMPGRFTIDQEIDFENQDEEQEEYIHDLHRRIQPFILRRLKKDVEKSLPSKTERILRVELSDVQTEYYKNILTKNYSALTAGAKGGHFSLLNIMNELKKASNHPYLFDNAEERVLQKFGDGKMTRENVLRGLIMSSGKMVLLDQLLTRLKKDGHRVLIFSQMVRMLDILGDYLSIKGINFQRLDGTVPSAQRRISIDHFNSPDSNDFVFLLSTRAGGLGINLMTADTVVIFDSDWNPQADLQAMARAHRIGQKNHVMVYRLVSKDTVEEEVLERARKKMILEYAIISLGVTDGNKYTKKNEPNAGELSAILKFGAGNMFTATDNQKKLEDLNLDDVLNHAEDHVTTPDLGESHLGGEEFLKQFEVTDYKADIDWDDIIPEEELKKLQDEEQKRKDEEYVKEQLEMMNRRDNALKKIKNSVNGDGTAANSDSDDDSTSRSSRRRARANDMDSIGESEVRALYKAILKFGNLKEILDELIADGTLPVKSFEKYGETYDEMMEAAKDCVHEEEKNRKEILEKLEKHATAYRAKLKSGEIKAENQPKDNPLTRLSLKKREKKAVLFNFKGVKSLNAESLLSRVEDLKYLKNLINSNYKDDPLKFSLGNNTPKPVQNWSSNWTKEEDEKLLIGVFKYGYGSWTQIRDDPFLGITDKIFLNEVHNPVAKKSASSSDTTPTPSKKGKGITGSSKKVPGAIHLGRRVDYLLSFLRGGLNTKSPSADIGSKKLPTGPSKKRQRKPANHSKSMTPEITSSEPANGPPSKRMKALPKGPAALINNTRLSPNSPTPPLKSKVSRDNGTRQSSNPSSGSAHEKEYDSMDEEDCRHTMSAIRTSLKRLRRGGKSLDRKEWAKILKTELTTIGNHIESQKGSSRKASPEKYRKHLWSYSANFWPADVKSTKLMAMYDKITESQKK
Sequence of Sialic acid-binding Ig-like lectin 9 (Homo sapiens) (Q9Y336 whole entry): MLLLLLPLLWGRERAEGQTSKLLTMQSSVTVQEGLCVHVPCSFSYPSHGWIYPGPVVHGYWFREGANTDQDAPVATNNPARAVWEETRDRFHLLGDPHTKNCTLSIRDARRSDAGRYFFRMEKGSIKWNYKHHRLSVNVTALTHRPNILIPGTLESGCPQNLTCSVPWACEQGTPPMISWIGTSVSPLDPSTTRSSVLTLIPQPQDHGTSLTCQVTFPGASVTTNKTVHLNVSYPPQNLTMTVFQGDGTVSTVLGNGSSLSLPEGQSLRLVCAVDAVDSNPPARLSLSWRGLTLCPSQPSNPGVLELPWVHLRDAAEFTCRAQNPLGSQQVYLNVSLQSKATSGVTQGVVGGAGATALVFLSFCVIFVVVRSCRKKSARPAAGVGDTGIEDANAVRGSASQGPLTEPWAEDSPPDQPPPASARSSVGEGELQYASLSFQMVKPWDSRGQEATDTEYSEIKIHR

On to `COC1CCCN(C(=O)Nc2nc(C)n(C)n2)C1` (stereo unspecified), for which the Percent Effect was -4.33% in test [1]; 8% in test [2]; -6.08% in test [3]; 5.49% in [4]; 1.27% in the test with Trypanosoma cruzi; 1.56% in test [5]. The Percent Effect in test [6] was 11.2%; in the test listed under Homo sapiens, 14.3%; in test [7], 6.01%; in test [8], 6.17%; in test [9] it was -6.37%.

As to `O=C(C1CC1)N1CCN(Cc2coc(-c3ccc(Cl)cc3)n2)CC1`, the Percent Effect in test [1] is -5.03%; in [2], -7.79%; in test [3], 1.6%; in [4], 13.9%; in the test on Trypanosoma cruzi it was 8.8%; in [5], -1.42%. Besides, the Percent Effect was -3.38% in test [6]; 43% in the test filed under Homo sapiens; 3.88% in test [7]; 0% in test [8]; -5.59% in test [9].

`Cc1nc(C)c(C(=O)N2CCC(Nc3cccnc3)CC2)s1`: the Percent Effect in test [1] is 0.905%; in test [2], -2.74%; in [3] it was -10.4%; in [4], 50.9%; with Trypanosoma cruzi it was -3.37%; in [5], 8.38%. In addition, the Percent Effect in test [6] was 14.5%; in the test filed under Homo sapiens, -5.72%; in test [7] it was 2.08%; in test [8], 3.7%; in test [9], -3.74%.

On to `O=C(C1CCOCC1)N1C[C@@H]2[C@@H](C1)OCC(=O)N2Cc1ccncc1`, for which the Percent Effect in test [1] was -1.9%; in test [2], -2.74%; in [3], -1.14%; in [4], 7.63%; in the test on Trypanosoma cruzi, 1.19%; in test [5], -0.399%. Moreover, the Percent Effect was 4.2% in [6]; 2.13% in the test listed under Homo sapiens; 2.08% in [7]; -6.17% in test [8]; -1.66% in test [9].

As to `CC(=O)NCCNC(=O)c1sc(-c2ccc(C)cc2C)nc1C`, the Percent Effect in test [1] was -2.37%; in test [2] it was 10.8%; in [3] it was -0.818%; in test [4] it was -4.19%; in the test on Trypanosoma cruzi it was -7.89%; in test [5], 3.51%. Further, the Percent Effect came to 8.26% in test [6]; 10.8% in the test filed under Homo sapiens; 4.95% in test [7]; 11% in test [8]; 7.83% in test [9].

For the molecule `CCC(=O)N1CCC2(CC1)COc1ccccc1S(=O)(=O)N(C)C2`, the Percent Effect in test [1] is -4.24%; in [2] it was 16.2%; in test [3] it was -6.69%; in [4], 20.9%; with Trypanosoma cruzi it was 1.27%; in [5], 2.23%. The Percent Effect was 9.7% in test [6]; 7.17% in the test filed under Homo sapiens; 7.53% in test [7]; 18.5% in test [8]; -11.2% in test [9].

As for `COc1cccc2c1ccn2CC(=O)N[C@@H](CCSC)C(=O)O`, the Percent Effect in [1] is 1.36%; in [2], -1.33%; in [3], -55.8%; in [4], 3.95%; in the test on Trypanosoma cruzi, -0.197%; in test [5], -7.57%. Besides, the Percent Effect was 11.5% in test [6]; -11.4% in the test listed under Homo sapiens; 4.23% in test [7]; -30.8% in [8]; -0.515% in test [9].

Consider `COc1cccc(CN(C)C(=O)CN2CCN(c3nccn3C)CC2)c1`, for which the Percent Effect is -1.77% in test [1]; 8% in test [2]; -12.7% in test [3]; 7.67% in test [4]; 3.99% with Trypanosoma cruzi; 14.1% in [5]. Besides, the Percent Effect was 20.6% in [6]; 1.29% in the test filed under Homo sapiens; 10.4% in [7]; 21% in test [8]; -3.45% in test [9].

Consider `COCC(O)CNC(=O)c1cnc(-c2ccccc2)nc1O` (stereo unspecified), for which the Percent Effect in test [1] was 2.38%; in [2], 8.11%; in test [3], -5.21%; in test [4], 5.6%; with Trypanosoma cruzi, 3.28%; in test [5], -0.476%. Further, the Percent Effect in test [6] is 8.97%; in the test listed under Homo sapiens, 13.5%; in test [7] it was 8.99%; in test [8], 19.5%; in test [9] it was -0.825%.

With `Cc1cnn(CC2CCCN2Cc2coc(-c3ccccc3)n2)c1` (stereo unspecified), the Percent Effect is 0.182% in [1]; -11% in test [2]; -9.12% in [3]; 16.7% in [4]; 6.46% in the test on Trypanosoma cruzi; 1.82% in test [5]. In addition, the Percent Effect in test [6] is 1.77%; in the test filed under Homo sapiens, -7.46%; in test [7] it was 3.23%; in test [8], 5%; in test [9] it was -6.56%.

As for `Cn1cc(-c2csc(N3CCOCC3)n2)cn1`, the Percent Effect was -3.35% in [1]; 1.39% in [2]; -45.6% in test [3]; -2.23% in test [4]; 1.26% in the test on Trypanosoma cruzi; 2.21% in test [5]. In addition, the Percent Effect was 0.702% in test [6]; 1.08% in the test listed under Homo sapiens; 15.8% in [7]; 28.2% in test [8]; -0.624% in test [9].
